Bioassay records (PubChem BioAssay)
Sfp PPTase inh = Sfp phosphopantetheinyl transferase inhibition; Biochemical Sfp PPTase activity, qHTS; Potency, µM, without a hit: largest response in the series, negative = inhibition, hits mostly inhibitors; 310,000 compounds, 3.5% hits;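 also: the enzyme is Sfp with the accession as filed and its product quenches rhodamine fluorescence; 0% = enzyme reaction without inhibitor and -100% = no enzyme wells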
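Step 1, compound plus 15 nM Sfp-PPTase, 15 min, room temperature. Step 2, add rhodamine-CoA (5 uM) and BHQ-2-YbbR (12.5 uM). Step 3, read 525/598 nm fluorescence at 0 and 30 min.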
RORgamma inh = ROR gamma (mouse) transcription inhibition; P51450; 310,000 compounds, 5.4% hits; Drosophila S2 Gal4-RORgamma UAS-luciferase reporter, 20 h; Potency, µM (doses to about 53.6 µM), without a hit: at the top dose activity change, negative = inhibition, most hits filed as inhibitors; AID 2551; also: nearly all actives have a fitted effect of over 60% in size
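In this cell-based reporter format, copper sulfate (700 uM final) drives Gal4–ROR gamma fusion expression from a metallothionein promoter in Drosophila Schneider cells; compounds preincubated 1 hr, reporter read after 20 hr at ambient temperature.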
PLK1 PBD inh = PLK1 (human) polo-box domain binding inhibition | P53350 | Plk1 PBD binding of FITC phosphopeptide, fluorescence polarization | Potency, µM, for inactives: max response, negative = inhibition, actives largely listed as inhibitors | 360,000 compounds, 2.8% hits; also: series mostly up to about 57 µM; nearly all actives have a fitted effect of over 65% in size
ALDH1A1 inh = ALDH1A1 (human) enzyme inhibition; P00352; Purified ALDH1A1, NADH fluorescence, propionaldehyde substrate; Potency, µM (top dose mostly 75.3 µM), without a hit: at the highest dose activity, negative = inhibition, most hits filed as inhibitors; 220,000 compounds, 7.3% hits; AID 1030; active = well fitted inhibition curve with a large enough effect, not every such curve was filed as active; inconclusive = small, poorly fitted or top-dose-only effect, or another doubt; inactive = no such curve, though single readings can be large or run the other way;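 also: plate controls were no enzyme wells and a reference inhibitor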
Target sequence (P00352 whole entry, looked up): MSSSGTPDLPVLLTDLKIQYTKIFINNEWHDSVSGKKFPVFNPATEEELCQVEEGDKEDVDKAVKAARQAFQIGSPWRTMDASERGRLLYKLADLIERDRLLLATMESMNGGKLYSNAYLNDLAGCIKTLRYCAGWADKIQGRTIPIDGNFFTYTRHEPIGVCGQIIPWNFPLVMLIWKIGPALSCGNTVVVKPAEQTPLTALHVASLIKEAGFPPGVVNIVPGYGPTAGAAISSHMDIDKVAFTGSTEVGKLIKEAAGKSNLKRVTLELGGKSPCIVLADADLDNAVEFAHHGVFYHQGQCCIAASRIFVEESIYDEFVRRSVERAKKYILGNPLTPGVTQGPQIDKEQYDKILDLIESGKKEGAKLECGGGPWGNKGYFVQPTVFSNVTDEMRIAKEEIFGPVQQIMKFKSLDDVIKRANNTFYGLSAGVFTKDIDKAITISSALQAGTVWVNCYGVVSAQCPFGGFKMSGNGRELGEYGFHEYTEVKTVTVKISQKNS
VP16 counter = Gal4-VP16 reporter inhibition counter-screen; 310,000 compounds, 3.5% hits; AID 2546; Potency, µM (highest dose often 53.6 µM), without a hit: top-dose activity, negative = inhibition, actives largely listed as inhibitors; Drosophila S2 Gal4-VP16 UAS-luciferase, luminescence, 20 h;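 also: Gal4-VP16 expression switched on by copper sulfate through the metallothionein promoter; nearly all actives have a fitted effect of over 50% in size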
The depositor's hits bear a star; u = inconclusive; x = no result shown; ! = not active in a repeat; [ ] = dose if it differs, or a comment. Rows were chosen to be rich in hits. Some 12% of all compounds tested hit in one or more screens of this group. Unless noted, calls follow the shape of the dose curve; as a rule, active = well fitted curve in the direction sought with a large enough effect; inconclusive = small, poorly fitted or top-dose-only effect, or another doubt; inactive = no such curve, though single readings can be large; an effect the other way counts as inactive or inconclusive. Unless noted, % is scaled to controls: 0 for no effect and ±100 for the full control effect; potency is read from the fitted curve at half-maximal effect.

SMILES | Sfp PPTase inh | RORgamma inh | PLK1 PBD inh | ALDH1A1 inh | VP16 counter
Cc1ccc(S(=O)(=O)N2[C@H](CC(=O)c3cccs3)OC[C@@H]2C)cc1 | x | x | 6% | x | x
COc1ccc(-c2coc3cc4oc(=O)c(CC(=O)O)c(C)c4cc23)cc1 | -6% | 0% | 1% | x | 4%
OCCCn1c(-c2ccccc2)n[nH]c1=S | -5% | -45% | -7% | 1% | -9%
CC(C)=NO[C@@H](C)c1cc(-c2c(C)cc(C)cc2C)no1 | 14% | 10%[10 µM] | x | 12%[13.5 µM] | -7%[10 µM]
COc1ccc(NC(=O)c2cccnc2Nc2ccc(OC)cc2)cc1 | -7% | 37% | 1% | -6% | -7%
NC(=O)c1sc2cc(C(F)(F)F)cnc2c1-c1ccccc1 | -3% | 25% | -11% | 4% | -17%
Cc1cnc(C(=O)O)cn1 | -30% | -15% | x | x | 4%
Cc1csc(NC(=O)/C=C/c2ccco2)n1 | -26% | u | 3% | -2% | u
CC(C)C[C@H](N)C(=O)N[C@H](C(=O)N[C@@H](CCCN=C(N)N)C(=O)N[C@H](CS)C(=O)NCC(=O)N[C@@H](CCCCN)C(=O)N[C@@H](Cc1cnc[nH]1)C(=O)N[C@@H](CO)C(=O)N[C@@H](CCCN=C(N)N)C(=O)O)C(C)C | 6% | 3% | x | x | -1%
Cc1ccc(-n2c(=O)[nH]c3c(oc4ccccc43)c2=O)cc1 | 8% | 5% | -3% | u | -3%
C=C1CC2C(=O)N(Cc3cc(OC)ccc3OC)C(C(=O)OCC)C1N2C (stereo not drawn) | 7% | 15% | x | x | 5%
Cc1cccc(OCCCC(=O)Nc2nc3ccccc3[nH]2)c1 | 20% | 14µM* | -21% | 5% | -21%
Cc1cc(N2CCCC2)ccc1/C=C1\NC(=S)N(C)C1=O | -15% | -42% | 48% | 4.5µM* | 2.5µM*
Cc1ccccc1C(=O)Nc1ccc(C(=O)N/N=C/c2ccncc2)cc1 | u | -3% | -11% | u | 7%
CC(C)NC(=O)C1CCN(C(=O)c2cc3sccc3n2Cc2ccc(F)cc2)CC1 | -3% | u | 2% | 13µM* | u
COC(=O)c1cc(NC(=O)c2ccccc2)c(=O)oc1C/C=N\OCc1ccc(Cl)cc1Cl | -9% | -8% | 20% | u | -5%
Cc1ccc(NC(=O)c2cnn(-c3ccccc3)c2C)cc1C | 0% | 5µM* | -15% | x | u
CCOCc1[nH]c(=S)[nH]c(=O)c1Cc1ccc(OC(C)C)cc1 | -18% | -33% | -18% | 13µM* | -4%
O=C(O)c1cnc(-c2ccccc2)nc1Sc1cccc(Cl)c1 | -2% | u | 30µM* | -3% | 7%
COc1cc(C(=O)NC2CC2)cc(OC)c1OC | x | x | -12% | x | x
C/C(=N\Nc1ccc(Cl)c(C(=O)O)c1)c1ccc(Br)s1 | -24% | 1% | 24µM* | x | 3%
IC(I)I | 45µM* | 3% | x | 13µM* | 6%
COc1ccc(-n2ncc3c(N(C)C4CCCCC4)ncnc32)cc1 | -27% | 0.25µM* | 0% | x | 8.9µM*
CC1=C(C)NC(=S)SC1 | u | -39% | 27µM* | 22µM* | 0%
CC(C)(CCC(C)(C)c1ccccc1)c1ccccc1 | x | x | x | 11%[13.5 µM] | x
SMILES | Sfp PPTase inh | RORgamma inh | PLK1 PBD inh | ALDH1A1 inh | VP16 counter
CC(=O)N1CCN(c2nc(-c3ccco3)c3c(c2C#N)CC(C)(C)SC3)CC1 | 45µM* | -33% | -29% | u | 8%
COc1ccc(CNC(=O)CSc2nc3[nH]ncc3c(=O)n2-c2ccccc2Br)cc1 | 24% | 10% | x | 16µM* | -15%
O=C(NNC(=S)Nc1cccc(C(F)(F)F)c1)c1ccncc1 | x | x | 0% | x | x
COc1ccc(C(=O)C[C@@H]2OC[C@H](C(C)C)N2S(=O)(=O)c2ccc(C)cc2)cc1OC | x | x | 7% | x | x
O=C(Nc1ccc(OCc2ccccc2)cc1)Nc1nnc([C@@H]2C[C@H](O)[C@@H](CO)O2)s1 | x | x | -3% | x | x
CC(C)NC(=S)NN(c1ccccc1)c1ccccc1 | -11% | u | -19% | 6% | u
O=C(CSc1ncccc1C(=O)O)c1ccc2ccccc2c1 | -11% | 11µM* | -9% | u | 2.2µM*
C=CCOC(=O)c1cc(-c2ccc(/C=C3\C(=O)NC(=O)C(C#N)=C3C)o2)ccc1Cl | 50µM* | 25% | 6µM* | 10µM* | -4%
COc1ccc2c(C(=O)CN3CCSCC3)c[nH]c2c1 | u | 9% | -6% | 28µM* | -3%
COC(=O)c1ccc(OCCCCN2CC(C)OC(C)C2)cc1 (stereo not drawn) | 56µM* | -1% | -17% | u | -16%
c1ccc(-c2nn3c(C4CCCCC4)nnc3s2)nc1 | -9% | -24% | 1% | u | 4%
Cc1ccc2c(c1)c(N=NC(N)=S)c(O)n2Cc1ccccc1 | -3% | 1.6µM* | -9% | 0.63µM* | 2.5µM*
O=C(NCc1ccco1)C1CC(=O)N(CCc2ccccc2)C1 (stereo not drawn) | -7% | u | -8% | 22µM* | 6%
COc1ccc2[nH]cc(CCNc3cc(-c4cccc(C#N)c4)ncn3)c2c1 | -9% | 3% | x | u | -2%
CCCNC(=O)c1cc(C2CCCCN2S(=O)(=O)Cc2cccc(C(F)(F)F)c2)on1 (stereo not drawn) | x | x | -6% | x | x
CN(C)/C=C1\N=C(c2ccccc2)OC1=O | 21% | u | -7% | -2% | 32%
Nc1ccc2oc(-c3cc(Br)ccc3Cl)nc2c1 | 10% | 12% | 30µM* | 1% | 5%
COc1ccc(-c2nc3cnc(N4CCN(C)CC4)nc3n(-c3ccc(OC)cc3)c2=O)cc1 | -22% | -38% | x | u | -5%
C/C(=N\Nc1ccc([N+](=O)[O-])cc1[N+](=O)[O-])c1cc2c(ccc3ccccc32)oc1=O | -13% | -19% | x | 0% | -4%
C[C@H]1CN([C@@H](C)CO)C(=O)c2cc(Br)cnc2O[C@H]1CN(C)C(=O)c1ccc2c(c1)OCO2 | x | x | 0% | x | x
Cc1ccc(-n2ccnc2SCC(=O)N(CC(C)C)C2CCS(=O)(=O)C2)c(C)c1 (stereo not drawn) | 0% | 15% | 11µM* | u | -1%
Cc1ccc(-c2csc(NC(=O)CCNC(=O)c3ccco3)n2)cc1 | 14% | u | 3% | -11% | -14%
O=C(N/N=C/c1ccccc1Cl)c1ccncc1 | 5% | 0% | -12% | x | 2%
CSC(=NC#N)N1CCN(C(=NC#N)SC)CC1 | -1% | 15% | -16% | u | -14%[10 µM]
Cc1ccc(S(=O)(=O)NC(C)(C)CSc2ncccn2)cc1 | 6% | u | -3% | 18µM* | -16%
O=c1c2cc(Cl)ccc2[nH]c(=S)n1Cc1cccs1 | 11% | 2µM* | u | u | 4.5µM*
